Measured values as given in paper PMC7862700, “An all-to-all approach to the identification of sequence-specific readers for epigenetic DNA modifications on cytosine”.

Legend:
Test in all cases: DAPPL (digital affinity profiling via proximity ligation, sequencing); 10 mM Tris-HCl pH 7.5, 50 mM NaCl, 1 mM DTT, 4% glycerol, room temperature, 30 min; GST-TFs on glutathione beads, 16-mer random dsDNA library, 0.1% formaldehyde crosslink after washing; high values mean tight binding
FEV = target: T1, FEV (Homo sapiens, UniProt Q99581 1-238); settings: protein: recombinant; tags: N-terminal GST; dsDNA, one strand shown
T1 sequence: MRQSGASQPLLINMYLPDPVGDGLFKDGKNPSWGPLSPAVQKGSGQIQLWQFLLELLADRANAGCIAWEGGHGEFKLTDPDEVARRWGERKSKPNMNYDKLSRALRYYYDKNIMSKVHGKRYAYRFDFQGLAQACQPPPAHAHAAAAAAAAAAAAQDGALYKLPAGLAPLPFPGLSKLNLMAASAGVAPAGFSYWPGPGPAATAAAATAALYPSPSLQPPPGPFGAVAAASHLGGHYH
In short: (§1)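 Binding signal is each hexamer's read frequency for a factor divided by its frequency in the tag-only sample. The factors were GST-fused human transcription factors from yeast, captured on glutathione beads, DNA-barcoded and pooled with that sample. Pools were incubated with 200 nmole of a random double-stranded 16-mer DNA library in Tris/NaCl/DTT/glycerol buffer at room temperature for 30 min, then washed, crosslinked with 0.1% formaldehyde, proximity-ligated with BsaI/T4 ligase (1 h, 37 °C), PCR-amplified and sequenced on an Illumina NextSeq500.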

ETV5 = ETV5 (Homo sapiens, UniProt P41161 1-510); settings: protein: recombinant; tags: N-terminal GST; dsDNA, one strand shown
In short: as §1

HSF1 = HSF1 (Homo sapiens, UniProt Q00613 1-529); settings: protein: recombinant; tags: N-terminal GST; chain copies: 3; dsDNA, one strand shown
In short: as §1

SPIC = target: T2, SPIC (Homo sapiens, UniProt Q8N5J4 1-248); settings: protein: recombinant; tags: N-terminal GST; dsDNA, one strand shown
T2 sequence: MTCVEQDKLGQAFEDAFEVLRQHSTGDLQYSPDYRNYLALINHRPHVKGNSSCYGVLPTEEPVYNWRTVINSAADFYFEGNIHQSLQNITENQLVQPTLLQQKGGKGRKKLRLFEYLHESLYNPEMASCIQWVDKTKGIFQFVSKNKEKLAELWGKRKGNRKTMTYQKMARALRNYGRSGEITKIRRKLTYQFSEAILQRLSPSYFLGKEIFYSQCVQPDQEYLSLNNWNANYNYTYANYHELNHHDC
In short: as §1

ELK4 = target: T3, ELK4 (Homo sapiens, UniProt P28324-2 1-405); settings: protein: recombinant; tags: N-terminal GST; dsDNA, one strand shown
T3 sequence: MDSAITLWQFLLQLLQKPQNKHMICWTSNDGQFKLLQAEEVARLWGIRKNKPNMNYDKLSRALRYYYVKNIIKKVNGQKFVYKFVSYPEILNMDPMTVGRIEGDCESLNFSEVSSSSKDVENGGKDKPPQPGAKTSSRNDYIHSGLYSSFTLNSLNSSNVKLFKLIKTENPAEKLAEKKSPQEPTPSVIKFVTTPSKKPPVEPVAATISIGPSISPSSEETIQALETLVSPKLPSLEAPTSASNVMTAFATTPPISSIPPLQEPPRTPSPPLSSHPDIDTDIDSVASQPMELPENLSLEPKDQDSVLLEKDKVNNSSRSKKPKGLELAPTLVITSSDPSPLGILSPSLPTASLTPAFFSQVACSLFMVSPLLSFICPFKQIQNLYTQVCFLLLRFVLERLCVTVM
In short: as §1

ETV2 = target: T4, ETV2 (Homo sapiens, UniProt O00321 1-342); settings: protein: recombinant; tags: N-terminal GST; dsDNA, one strand shown
T4 sequence: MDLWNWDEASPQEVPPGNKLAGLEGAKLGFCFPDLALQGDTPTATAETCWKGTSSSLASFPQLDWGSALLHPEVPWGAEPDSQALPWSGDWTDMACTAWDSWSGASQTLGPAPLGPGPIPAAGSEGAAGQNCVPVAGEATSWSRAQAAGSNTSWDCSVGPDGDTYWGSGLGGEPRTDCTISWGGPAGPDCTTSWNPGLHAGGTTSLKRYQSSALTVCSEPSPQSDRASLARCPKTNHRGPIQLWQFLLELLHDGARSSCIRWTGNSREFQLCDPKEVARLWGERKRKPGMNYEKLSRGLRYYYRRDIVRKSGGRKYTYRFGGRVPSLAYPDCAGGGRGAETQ
In short: as §1

ELF3 = target: T5, ELF3 (Homo sapiens, UniProt P78545 1-371); settings: protein: recombinant; tags: N-terminal GST; dsDNA, one strand shown
T5 sequence: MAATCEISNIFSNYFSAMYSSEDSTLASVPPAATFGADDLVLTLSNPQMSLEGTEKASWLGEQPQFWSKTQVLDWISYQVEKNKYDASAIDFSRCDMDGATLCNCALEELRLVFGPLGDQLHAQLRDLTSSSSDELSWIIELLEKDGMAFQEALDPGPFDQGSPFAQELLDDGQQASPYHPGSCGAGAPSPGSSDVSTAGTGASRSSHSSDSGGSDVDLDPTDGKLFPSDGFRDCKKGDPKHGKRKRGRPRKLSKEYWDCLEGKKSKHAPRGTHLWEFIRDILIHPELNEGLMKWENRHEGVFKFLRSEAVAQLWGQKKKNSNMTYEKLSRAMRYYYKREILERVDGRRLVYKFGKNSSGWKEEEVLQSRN
In short: as §1

CRX = CRX (Homo sapiens, UniProt O43186 1-299); settings: protein: recombinant; tags: N-terminal GST; dsDNA, one strand shown
In short: as §1

ETV3L = target: T6, ETV3L (Homo sapiens, UniProt Q6ZN32 1-361); settings: protein: recombinant; tags: N-terminal GST; dsDNA, one strand shown
T6 sequence: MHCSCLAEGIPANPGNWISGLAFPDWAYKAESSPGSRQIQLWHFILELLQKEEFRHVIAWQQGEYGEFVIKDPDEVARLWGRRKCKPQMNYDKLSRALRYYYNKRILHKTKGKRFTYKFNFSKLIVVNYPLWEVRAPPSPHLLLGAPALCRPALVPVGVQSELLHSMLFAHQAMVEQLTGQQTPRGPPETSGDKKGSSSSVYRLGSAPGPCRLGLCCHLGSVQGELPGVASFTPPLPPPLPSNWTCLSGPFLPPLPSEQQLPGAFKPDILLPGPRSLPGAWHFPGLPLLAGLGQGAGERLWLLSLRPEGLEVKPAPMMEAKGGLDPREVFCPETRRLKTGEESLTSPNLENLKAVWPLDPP
In short: as §1

SPDEF = target: T7, SPDEF (Homo sapiens, UniProt O95238 1-335); settings: protein: recombinant; tags: N-terminal GST; dsDNA, one strand shown
T7 sequence: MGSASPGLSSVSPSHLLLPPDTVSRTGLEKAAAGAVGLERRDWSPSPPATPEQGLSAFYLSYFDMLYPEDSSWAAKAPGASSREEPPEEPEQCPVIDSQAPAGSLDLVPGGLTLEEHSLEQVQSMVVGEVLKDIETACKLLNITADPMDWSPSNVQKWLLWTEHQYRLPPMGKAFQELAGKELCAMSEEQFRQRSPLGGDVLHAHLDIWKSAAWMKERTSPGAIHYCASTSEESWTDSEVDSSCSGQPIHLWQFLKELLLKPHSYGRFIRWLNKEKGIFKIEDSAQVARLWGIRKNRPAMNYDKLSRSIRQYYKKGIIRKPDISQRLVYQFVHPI
In short: as §1

ETV7 = target: T8, ETV7 (Homo sapiens, UniProt Q9Y603 1-341); settings: protein: recombinant; tags: N-terminal GST; dsDNA, one strand shown
T8 sequence: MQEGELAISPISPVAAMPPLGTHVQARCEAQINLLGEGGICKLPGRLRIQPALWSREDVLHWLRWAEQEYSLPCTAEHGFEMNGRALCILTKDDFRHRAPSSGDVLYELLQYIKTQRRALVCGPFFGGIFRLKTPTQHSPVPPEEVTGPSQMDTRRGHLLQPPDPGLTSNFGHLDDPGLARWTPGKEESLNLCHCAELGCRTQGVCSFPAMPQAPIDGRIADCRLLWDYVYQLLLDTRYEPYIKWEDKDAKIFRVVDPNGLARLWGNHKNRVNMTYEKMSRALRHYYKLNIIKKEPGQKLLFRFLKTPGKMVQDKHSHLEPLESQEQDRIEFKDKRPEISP
In short: as §1

ELF5 = target: T9, ELF5 (Homo sapiens, UniProt Q9UKW6-2 1-255); settings: protein: recombinant; tags: N-terminal GST; dsDNA, one strand shown
T9 sequence: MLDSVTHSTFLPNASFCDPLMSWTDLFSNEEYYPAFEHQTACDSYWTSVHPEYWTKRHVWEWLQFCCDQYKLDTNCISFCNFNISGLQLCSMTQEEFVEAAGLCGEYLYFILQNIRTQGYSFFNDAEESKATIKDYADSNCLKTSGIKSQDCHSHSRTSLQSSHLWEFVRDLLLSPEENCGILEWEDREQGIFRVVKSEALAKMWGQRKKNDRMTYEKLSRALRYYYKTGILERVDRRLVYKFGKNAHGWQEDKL
In short: as §1

ETV3 = target: T10, ETV3 (Homo sapiens, UniProt P41162-2 1-143); settings: protein: recombinant; tags: N-terminal GST; dsDNA, one strand shown
T10 sequence: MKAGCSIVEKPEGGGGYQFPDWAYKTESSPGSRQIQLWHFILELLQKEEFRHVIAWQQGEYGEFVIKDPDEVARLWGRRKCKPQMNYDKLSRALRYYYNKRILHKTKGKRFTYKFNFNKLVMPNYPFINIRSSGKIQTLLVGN
In short: as §1

ETV6 = ETV6 (Homo sapiens, UniProt P41212 1-452); settings: protein: recombinant; tags: N-terminal GST; dsDNA, one strand shown
In short: as §1

ELF4 = ELF4 (Homo sapiens, UniProt Q99607 1-663); settings: protein: recombinant; tags: N-terminal GST; dsDNA, one strand shown
In short: as §1

ETV1 = ETV1 (Homo sapiens, UniProt P50549 1-477); settings: protein: recombinant; tags: N-terminal GST; dsDNA, one strand shown
In short: as §1

ERF = target: T11, ERF (Homo sapiens, UniProt P50548 1-548); settings: protein: recombinant; tags: N-terminal GST; dsDNA, one strand shown
T11 sequence: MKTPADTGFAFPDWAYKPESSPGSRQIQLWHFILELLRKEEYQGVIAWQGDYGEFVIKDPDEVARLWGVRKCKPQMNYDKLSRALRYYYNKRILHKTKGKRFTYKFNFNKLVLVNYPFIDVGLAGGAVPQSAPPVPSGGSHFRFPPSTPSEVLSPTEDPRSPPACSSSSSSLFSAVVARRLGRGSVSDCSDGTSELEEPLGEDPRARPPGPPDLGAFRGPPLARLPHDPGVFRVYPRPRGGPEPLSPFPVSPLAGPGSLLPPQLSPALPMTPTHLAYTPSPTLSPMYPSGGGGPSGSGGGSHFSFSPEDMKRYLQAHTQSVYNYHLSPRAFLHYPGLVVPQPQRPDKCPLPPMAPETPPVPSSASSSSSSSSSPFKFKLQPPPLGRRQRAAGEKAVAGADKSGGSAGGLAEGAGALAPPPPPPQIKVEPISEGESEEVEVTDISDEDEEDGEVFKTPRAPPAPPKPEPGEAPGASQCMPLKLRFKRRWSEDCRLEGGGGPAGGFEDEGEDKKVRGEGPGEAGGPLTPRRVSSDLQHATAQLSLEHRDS
In short: as §1

ETS2 = target: T12, ETS2 (Homo sapiens, UniProt P15036 1-469); settings: protein: recombinant; tags: N-terminal GST; dsDNA, one strand shown
T12 sequence: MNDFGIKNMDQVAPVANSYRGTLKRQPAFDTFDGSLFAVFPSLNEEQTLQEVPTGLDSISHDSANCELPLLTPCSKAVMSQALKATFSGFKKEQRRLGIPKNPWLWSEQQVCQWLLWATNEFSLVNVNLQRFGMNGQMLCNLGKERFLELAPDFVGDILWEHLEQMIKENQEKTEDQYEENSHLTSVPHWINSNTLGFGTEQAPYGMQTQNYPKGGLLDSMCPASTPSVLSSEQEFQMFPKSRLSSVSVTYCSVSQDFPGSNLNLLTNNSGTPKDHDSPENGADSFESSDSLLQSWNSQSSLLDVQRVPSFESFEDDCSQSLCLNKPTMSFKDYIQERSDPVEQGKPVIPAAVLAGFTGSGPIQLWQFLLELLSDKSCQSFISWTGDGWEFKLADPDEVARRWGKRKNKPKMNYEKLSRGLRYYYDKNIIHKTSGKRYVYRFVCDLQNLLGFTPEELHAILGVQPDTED
In short: as §1

Sequence of ETV6 (P41212 whole entry): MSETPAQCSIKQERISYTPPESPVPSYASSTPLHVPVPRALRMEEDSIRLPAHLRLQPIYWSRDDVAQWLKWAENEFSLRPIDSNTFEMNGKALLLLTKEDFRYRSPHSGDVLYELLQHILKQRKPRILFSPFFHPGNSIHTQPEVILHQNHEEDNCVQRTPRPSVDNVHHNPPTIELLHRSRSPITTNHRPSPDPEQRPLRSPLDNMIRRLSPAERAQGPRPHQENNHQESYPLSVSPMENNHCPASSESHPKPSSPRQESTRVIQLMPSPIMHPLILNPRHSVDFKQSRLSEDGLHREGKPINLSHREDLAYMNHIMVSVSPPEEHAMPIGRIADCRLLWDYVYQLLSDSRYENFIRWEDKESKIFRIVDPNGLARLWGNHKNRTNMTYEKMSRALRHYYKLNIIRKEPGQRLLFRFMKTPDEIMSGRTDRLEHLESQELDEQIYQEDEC
Sequence of HSF1 (Q00613 whole entry): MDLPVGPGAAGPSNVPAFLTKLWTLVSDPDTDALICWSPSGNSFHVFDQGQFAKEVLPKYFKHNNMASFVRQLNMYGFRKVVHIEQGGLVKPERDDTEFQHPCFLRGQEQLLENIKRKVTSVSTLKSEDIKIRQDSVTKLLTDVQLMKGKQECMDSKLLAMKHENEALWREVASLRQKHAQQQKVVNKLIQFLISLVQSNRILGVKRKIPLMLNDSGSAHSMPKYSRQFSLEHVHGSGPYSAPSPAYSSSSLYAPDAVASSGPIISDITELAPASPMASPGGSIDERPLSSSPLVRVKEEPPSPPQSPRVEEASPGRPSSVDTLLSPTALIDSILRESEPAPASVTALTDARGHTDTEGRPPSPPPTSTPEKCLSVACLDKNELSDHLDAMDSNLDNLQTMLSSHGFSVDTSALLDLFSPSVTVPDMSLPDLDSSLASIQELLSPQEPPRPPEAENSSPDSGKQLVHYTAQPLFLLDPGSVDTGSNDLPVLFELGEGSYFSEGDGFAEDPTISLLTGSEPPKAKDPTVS
Sequence of ETV5 (P41161 whole entry): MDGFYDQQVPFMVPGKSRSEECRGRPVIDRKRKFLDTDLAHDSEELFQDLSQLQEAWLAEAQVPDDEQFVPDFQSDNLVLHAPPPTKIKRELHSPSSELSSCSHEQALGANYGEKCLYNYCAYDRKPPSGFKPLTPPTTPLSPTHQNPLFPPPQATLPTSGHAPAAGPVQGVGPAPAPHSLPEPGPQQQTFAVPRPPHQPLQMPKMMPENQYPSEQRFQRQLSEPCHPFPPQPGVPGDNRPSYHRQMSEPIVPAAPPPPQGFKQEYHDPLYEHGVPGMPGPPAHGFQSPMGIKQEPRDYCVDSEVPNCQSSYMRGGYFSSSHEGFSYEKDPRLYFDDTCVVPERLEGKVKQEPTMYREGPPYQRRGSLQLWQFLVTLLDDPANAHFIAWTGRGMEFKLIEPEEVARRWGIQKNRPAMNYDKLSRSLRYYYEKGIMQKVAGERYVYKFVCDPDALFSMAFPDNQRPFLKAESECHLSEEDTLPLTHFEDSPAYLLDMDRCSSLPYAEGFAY
Sequence of CRX (O43186 whole entry): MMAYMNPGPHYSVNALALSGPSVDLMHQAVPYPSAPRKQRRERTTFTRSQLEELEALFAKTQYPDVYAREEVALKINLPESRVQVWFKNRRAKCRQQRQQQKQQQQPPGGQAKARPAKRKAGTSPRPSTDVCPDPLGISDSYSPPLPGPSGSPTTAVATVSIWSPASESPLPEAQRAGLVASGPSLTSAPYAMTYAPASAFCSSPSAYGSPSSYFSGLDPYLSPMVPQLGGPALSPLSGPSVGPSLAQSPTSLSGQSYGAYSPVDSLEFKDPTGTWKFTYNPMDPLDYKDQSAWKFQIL
Sequence of ETV1 (P50549 whole entry): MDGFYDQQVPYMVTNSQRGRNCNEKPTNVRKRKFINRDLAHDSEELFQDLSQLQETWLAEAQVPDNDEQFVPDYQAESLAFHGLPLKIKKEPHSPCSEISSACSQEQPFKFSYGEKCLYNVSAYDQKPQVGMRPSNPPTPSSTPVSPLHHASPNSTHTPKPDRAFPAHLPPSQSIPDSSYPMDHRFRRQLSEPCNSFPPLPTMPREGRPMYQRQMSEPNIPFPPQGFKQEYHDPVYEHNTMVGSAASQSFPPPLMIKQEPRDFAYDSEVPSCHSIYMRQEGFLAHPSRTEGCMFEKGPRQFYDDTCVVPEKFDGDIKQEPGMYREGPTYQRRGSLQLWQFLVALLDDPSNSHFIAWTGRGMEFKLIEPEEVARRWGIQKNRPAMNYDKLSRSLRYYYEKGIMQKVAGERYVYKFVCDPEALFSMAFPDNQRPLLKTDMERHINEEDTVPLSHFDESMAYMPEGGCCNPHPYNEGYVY
Sequence of ELF4 (Q99607 whole entry): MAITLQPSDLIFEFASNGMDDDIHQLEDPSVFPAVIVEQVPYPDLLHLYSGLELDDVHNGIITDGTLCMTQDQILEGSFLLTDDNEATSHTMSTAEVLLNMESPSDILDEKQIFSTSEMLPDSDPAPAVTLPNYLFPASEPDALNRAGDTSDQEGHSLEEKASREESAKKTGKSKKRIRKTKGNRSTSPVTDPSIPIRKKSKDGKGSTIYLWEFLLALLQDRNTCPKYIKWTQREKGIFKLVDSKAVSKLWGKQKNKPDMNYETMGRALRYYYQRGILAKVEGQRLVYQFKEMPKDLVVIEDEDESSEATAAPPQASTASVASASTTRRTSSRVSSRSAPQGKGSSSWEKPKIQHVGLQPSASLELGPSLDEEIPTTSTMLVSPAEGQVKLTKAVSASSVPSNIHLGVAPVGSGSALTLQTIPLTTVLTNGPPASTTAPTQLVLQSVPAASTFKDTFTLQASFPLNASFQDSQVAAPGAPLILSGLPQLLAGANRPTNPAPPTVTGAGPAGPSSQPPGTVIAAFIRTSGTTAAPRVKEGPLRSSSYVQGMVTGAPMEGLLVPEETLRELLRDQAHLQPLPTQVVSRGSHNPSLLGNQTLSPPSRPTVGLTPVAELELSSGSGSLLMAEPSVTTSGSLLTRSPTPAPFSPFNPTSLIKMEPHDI

Sequence	binding signal (FEV)	binding signal (ETV5)	binding signal (HSF1)	binding signal (SPIC)	binding signal (ELK4)	binding signal (ETV2)	binding signal (ELF3)	binding signal (CRX)	binding signal (ETV3L)	binding signal (SPDEF)	binding signal (ETV7)	binding signal (ELF5)	binding signal (ETV3)	binding signal (ETV6)	binding signal (ELF4)	binding signal (ETV1)	binding signal (ERF)	binding signal (ETS2)
AAGGCT	1.05 fold enrichment (6-mer frequency, TF over GST control)	1.01 fold enrichment (6-mer frequency, TF over GST control)	1.1 fold enrichment (6-mer frequency, TF over GST control)	1.06 fold enrichment (6-mer frequency, TF over GST control)	1 fold enrichment (6-mer frequency, TF over GST control)	1.15 fold enrichment (6-mer frequency, TF over GST control)	1.02 fold enrichment (6-mer frequency, TF over GST control)	1.43 fold enrichment (6-mer frequency, TF over GST control)	1.02 fold enrichment (6-mer frequency, TF over GST control)	1.04 fold enrichment (6-mer frequency, TF over GST control)	1.06 fold enrichment (6-mer frequency, TF over GST control)	1.06 fold enrichment (6-mer frequency, TF over GST control)	1.04 fold enrichment (6-mer frequency, TF over GST control)	1.02 fold enrichment (6-mer frequency, TF over GST control)				
AACGTC	1.06 fold enrichment (6-mer frequency, TF over GST control)	1.04 fold enrichment (6-mer frequency, TF over GST control)	1.01 fold enrichment (6-mer frequency, TF over GST control)	1.13 fold enrichment (6-mer frequency, TF over GST control)			1.13 fold enrichment (6-mer frequency, TF over GST control)		1.03 fold enrichment (6-mer frequency, TF over GST control)	1.11 fold enrichment (6-mer frequency, TF over GST control)	1.11 fold enrichment (6-mer frequency, TF over GST control)	1.1 fold enrichment (6-mer frequency, TF over GST control)	1.07 fold enrichment (6-mer frequency, TF over GST control)	1.05 fold enrichment (6-mer frequency, TF over GST control)	1.09 fold enrichment (6-mer frequency, TF over GST control)	1.11 fold enrichment (6-mer frequency, TF over GST control)	1.01 fold enrichment (6-mer frequency, TF over GST control)	1.14 fold enrichment (6-mer frequency, TF over GST control)
